Marburg entry inh: qHTS for inhibitors of binding or entry into cells for Marburg Virus; Marburg virus pseudotyped entry inhibition, cell reporter; Potency, µM (top dose mostly 37.8 µM), without a hit: top-dose activity change, negative = inhibition, most hits filed as inhibitors; hit rate 1.8% among 300,000; calls by dose curve; tested in HEK293 cells; further: potency means the concentration at half of the fitted maximal effect
HCMV antiviral: qHTS Assay for inhibitors of the human cytomegalovirus (HCMV) | hit rate 4.5% among 410,000 | HFF cells, HCMV-luciferase reporter, 72 h; hits give low values | activity change, negative = inhibition, % at 57.5 µM; in the data active means activity change below about -60%; inconclusive means no clear call, values can overlap the other calls; inactive means above about -39%
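Steps: HFFs plated, 16 h 37C; compounds added; HCMV-luciferase added to MOI 1 PFU/cell; 72 h 37C; OneGlo reagent, 5 min room temperature; luminescence read, normalized to controls.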
LASV entry inh: qHTS for Inhibitors of binding or entry into cells for Lassa Virus; Lassa virus pseudotype entry inhibition, cell reporter; Potency, µM (doses to about 37.9 µM), for the others: at the highest dose activity change, negative = inhibition, most hits filed as inhibitors; hit rate 1.2% among 300,000; AID 540256, 2011; calls by dose curve; tested in HEK293 cells; further: potency means the concentration at half of the fitted maximal effect; nearly all actives have a fitted effect of over 50% in size
Giardia FBPA inh: qHTS Assay for Inhibitors of Fructose-1,6-bisphosphate Aldolase from Giardia Lamblia; A8B2U2; purified Giardia FBPA; Potency, µM (highest dose often 59.6 µM), inactives show at the highest dose activity, negative = inhibition, hits mostly inhibitors; hit rate 0.71% among 290,000; AID 2451, 2010; further: potency means the concentration at half of the fitted maximal effect; nearly all actives have a fitted effect of over 55% in size
Target sequence (A8B2U2 whole entry, looked up): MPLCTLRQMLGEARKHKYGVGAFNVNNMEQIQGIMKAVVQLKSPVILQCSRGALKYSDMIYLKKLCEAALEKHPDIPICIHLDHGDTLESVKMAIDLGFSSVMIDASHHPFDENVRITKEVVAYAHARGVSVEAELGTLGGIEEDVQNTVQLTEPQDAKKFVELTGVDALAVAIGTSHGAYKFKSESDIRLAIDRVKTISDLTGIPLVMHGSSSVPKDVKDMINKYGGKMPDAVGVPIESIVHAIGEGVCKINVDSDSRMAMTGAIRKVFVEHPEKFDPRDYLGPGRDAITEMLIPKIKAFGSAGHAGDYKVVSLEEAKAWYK
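Giardia FBPA (40 nM reagent) was preincubated 10 min at RT with compound (up to 57.5 uM final), then substrate plus GAPDH/TPI/NAD/arsenate coupling system with diaphorase/resazurin was added; resorufin fluorescence (525/598 nm) was read after 20 min.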
HCV inhibitor: qHTS Assay for Inhibitors of Hepatitis C Virus (HCV); hit rate 3.4% among 340,000; Huh7.5.1 HCVcc-Cre infection, luciferase reporter, 44 h; AID 651820, 2012; Potency, µM (titrated, usually from 41.8 µM), for inactives: top-dose activity change, negative = inhibition, actives largely listed as inhibitors; further: potency means the concentration at half of the fitted maximal effect
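A cell-based infection assay in which seeded cells (1,000 per well) receive test compound after 4 h, are inoculated with HCVcc-Cre at approximately 0.5 moi, and are incubated 44 h before luminescence detection.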
FMDV antiviral: High Throughput Screening for Foot and Mouth Disease Virus Antivirals; hit rate 1.2% among 410,000; Potency, µM (series often up to 57.9 µM), for the others: top-dose activity change, negative = inhibition, usual class: inhibitors; FMDV antiviral cell-based qHTS; calls by dose curve; tested in HEK293T cells; further: read-out not given here; potency means the concentration at half of the fitted maximal effect; nearly all actives have a fitted effect of over 45% in size
* marks the source's active call; other numbers are inactive results; ? = inconclusive; . = no result shown; ! = not active in a repeat; [ ] = another dose, or the depositor's remark. Compounds with a hit are over-represented: about 8.3% of the library has one in this group of screens. Unless noted, the call rests on the fitted dose curve; in most records, active means well fitted curve in the direction sought with a large enough effect; inconclusive means small, poorly fitted or top-dose-only effect, or another doubt; inactive means no such curve, though single readings can be large; an effect the other way counts as inactive or inconclusive. On the % scale 0 is the no-effect control and ±100 the full control effect.

SMILES | Marburg entry inh | HCMV antiviral | LASV entry inh | Giardia FBPA inh | HCV inhibitor | FMDV antiviral
CCOC(=O)N1C(C)CN(/[N+]([O-])=N/Oc2ccc([N+](=O)[O-])cc2[N+](=O)[O-])CC1C (centres undefined) | . | . | . | 10% | . | .
Cc1cc(C)n(-c2ccc(C(=O)OCC(=O)Nc3cc(Cl)ccc3[N+](=O)[O-])cc2)n1 | ? | 113 | -6% | 7% | 17% | -18%
C=C1CCN(C(Cc2ccccc2)C(=O)Nc2ccc(OC)cc2)S(=O)(=O)c2ccccc21 (centres undefined) | . | . | . | -16% | . | .
C1COC(NC(C2CC2)C2CC2)=N1 | 11µM*! | -25 | -3% | 0% | 11%[8.37 µM] | -14%
CC(C)c1ccc(S(=O)(=O)c2cnc(SCC(=O)Nc3cccc(C(F)(F)F)c3)nc2N)cc1 | . | -24 | -5%[46.1 µM] | . | . | ?
CC(=O)Nc1cccc(C(=O)/C=C/c2ccc(F)cc2)c1 | ? | -99* | ? | 0% | ? | ?
NC(=O)c1ccsc1NC(=O)COC(=O)/C=C/c1ccccc1 | -16%[46.1 µM] | -21 | 8% | . | ? | ?
CC(=O)c1ccc(S(=O)(=O)N2CCN(C(=O)c3ccc(-n4nc(C)c(Cl)c4C)cc3)CC2)cc1 | . | -90* | . | . | 6.3µM* | ?
CCOC(=O)CC1(NC(=O)c2cc(COc3cccc(OC)c3)on2)CCCCC1 | . | -35 | . | 6% | 10µM* | -22%
COc1cc(C2C(C#N)=C(N)Oc3cc4c(cc32)OCO4)cc(OC)c1OC (centres undefined) | ? | -86* | ? | -13% | 26% | -16%
CCN(CC)CC(O)COc1ccccc1C(=O)CCc1ccccc1 (centres undefined) | ? | -16 | 0% | -2% | -18% | .
C=CCn1c(=O)c2c(nc3n2CCCN3CCc2ccccc2)n(C)c1=O | . | -26 | . | 5% | -1% | -26%
Cc1sc2ncn(CC(=O)N3CCN(c4ccc(Cl)cc4)CC3)c(=O)c2c1S(=O)(=O)N1CCN(c2ncccn2)CC1 | 6%[46.1 µM] | -18 | -10%[46.1 µM] | . | . | ?
CN(C(=S)NC(=O)C12CC3CC(CC(C3)C1)C2)c1ccc(O)cc1 | . | -61* | . | . | 10% | 13%
COc1cc(/C=C2/C(=O)c3cccc([N+](=O)[O-])c3C2=O)c(Br)cc1O | ? | 16 | -9% | -30% | -22% | 3.5µM*
Cc1ccc(C)c(S(=O)(=O)N2CCN(C(=O)Cc3ccsc3)CC2)c1 | 22% | 14 | -29% | 1% | . | 4.5µM*
CC(=O)NC(c1ccc(Cl)cc1)c1c(O)ccc2ccc(O)cc12 (centres undefined) | ? | -4 | 15% | -15% | -7% | ?
Cc1ccc(NC(=O)c2c3c(nc4ccccc24)CCC3)cc1 | -11%[46.1 µM] | 18 | -4% | 0% | -8% | -6%
NC(N)=NCCC[C@H](N)C(=O)N1CCC[C@H]1C(=O)N1CCC[C@H]1C(=O)NCC(=O)N[C@@H](Cc1ccccc1)C(=O)N[C@@H](CO)C(=O)N1CCC[C@H]1C(=O)N[C@@H](Cc1ccccc1)C(=O)O | . | . | . | 2% | . | .
COc1ccc(NC(=O)COC(=O)c2c3c(nc4ccccc24)CCCC3)cc1 | ? | -28 | ? | 3% | ? | 22µM*
Cc1ccc(C2=C(O)c3ccccc3C(=O)C2=O)cc1 | . | 4 | . | ? | 18% | 3%
CC(C)NC(=O)N(C)C[C@@H]1OCc2cn(nn2)CCCC(=O)N([C@@H](C)CO)C[C@H]1C | . | 2 | . | . | . | .
CCCCC(=O)NC(c1ccco1)c1cc(Cl)c2cccnc2c1O (centres undefined) | ? | -96* | ? | 3% | 8.9µM* | -19%
Cc1cccc(C#CC2=CC(=O)CC(C)(C)C2)c1 | . | -100* | . | . | . | 17%
O=C1CCCC/C=C\C[C@H](CC(=O)N(CCO)Cc2ccccc2)C(=O)N[C@@H](c2ccccc2)CO1 | . | -63* | . | . | 13% | -17%
SMILES | Marburg entry inh | HCMV antiviral | LASV entry inh | Giardia FBPA inh | HCV inhibitor | FMDV antiviral
COc1cccc(CN2CCC3(CC2)c2ccccc2[C@@H](NC(=O)c2ccccc2)[C@@H]3O)c1O | . | . | . | . | . | -1%
CN1CCc2nc(NC(=O)COc3ccc4ccccc4c3)sc2C1 | ? | -82* | ? | -5% | ? | -16%
Cc1nc(C)c(C(=O)N2CCc3c(cnc(C)c3CNC(=O)c3cncs3)C2)s1 | . | . | . | . | . | -8%
CC(=O)NCCNc1ccnc(-c2ccccc2C)n1 | . | . | . | -1% | . | -3%
CCn1nc(NC(=O)c2ccco2)c2cc3cc(C)ccc3nc21 | ? | 4 | -30% | -2% | ? | -18%
C/C=C1\COC(C(=O)NCCN2CCOCC2)(C(F)(F)F)C=C1C=C(C)C (centres undefined) | . | . | . | 3% | . | .
CCOc1ccc(NC(=O)N2CCN(c3nc4ccccc4s3)CC2)cc1 | -17% | ? | -13% | 3% | ? | ?
Cc1ccc(S(=O)(=O)N[C@H]2COC(=O)[C@@H](Cc3ccccc3)NC(=O)[C@@H](C)COC(=O)C/C=C\[C@@H]2C)cc1 | . | . | . | 3%[12.9 µM] | . | .
Cc1ccc(CNC(=O)CSc2c(C(C)C)cnc3c2c(=O)n(C)c(=O)n3C)cc1 | . | -39 | -9%[46.1 µM] | . | . | -6%
O=C1CCC=C1C(O)CCc1ccccc1 (centres undefined) | 34%[14.2 µM] | . | . | -2% | . | .
CNC(=O)c1cncc(C=Cc2c(C)cccc2C)c1 | . | . | 17% | . | . | .
CCCC(=O)Nc1nc(-c2ccc3c(c2)CCN3S(C)(=O)=O)cs1 | -17% | -35 | -2% | -12% | 13µM* | .
COc1ccccc1NC1=C(NC(C)=O)C(=O)c2ccccc2C1=O | . | -66* | . | 11µM* | ? | 6%
Fc1ccc(N/N=C(/c2ccccc2)c2ccccn2)cc1 | 5% | -61* | 9% | -21% | ? | 1%
O=C(Nc1ccccc1)Nc1ccc(F)cc1F | . | -17 | . | -2% | -13% | 40%
CCSc1ccccc1C(=O)N1CCN(c2ccccc2F)CC1 | -21% | -103* | 3% | 5% | 6% | 4%
O=C(Nc1ccn2ccnc2n1)c1ccccc1OC(F)(F)F | . | -30 | . | . | . | .
CCCNS(=O)(=O)c1cc(-c2nnc3c4ccccc4c(C)nn23)ccc1OC | -10%[46.1 µM] | ? | -1%[46.1 µM] | . | . | 26%
C#CC1(O)C(OC)=CC2C(=O)C1C(c1ccccc1)C2C (centres undefined) | -4%[14.2 µM] | . | ? | . | . | .
O=C1NC2(CCCCC2)N(C(=O)c2ccccc2)C2=C1CCCC2 | . | ? | . | 3% | 3.2µM* | -13%
CCOC(=O)/C(=N\Nc1ccccc1[N+](=O)[O-])c1csc(N)n1 | . | -65* | . | -7% | ? | -31%
